High-throughput results deposited in PubChem by National Center for Advancing Translational Sciences (NCATS).
The list is not random: actives were taken first. Their share in the collection is about 11%.
Vaccinia Venus – vaccinia inhibition (Venus reporter); Vaccinia virus Venus reporter expression, fluorescence; Potency, µM (titrated, usually from 36.5 µM), for the others: at the top dose activity change, negative = inhibition, actives largely listed as inhibitors; 330,000 compounds, 0.46% hits; AID 720580; calls by dose curve; tested in A549 cells; note: % is set by controls: 0 for no effect and ±100 for the full control effect; nearly all actives have a fitted effect of over 30% in size
Pf growth 48h – inhibits P. falciparum growth in the first generation, 48 h; P. falciparum luciferase growth in erythrocytes, 48 h; Potency, µM (doses to about 28.7 µM), for inactives: at the top dose activity change, negative = inhibition, hits mostly inhibitors; 310,000 compounds, 5.9% hits; AID 504832; note: % is set by controls: 0 for no effect and ±100 for the full control effect
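Luminescence readout; reporter = integrated firefly luciferase in P. falciparum. RBC culture at 2% hematocrit, 0.1% parasitemia final, 37 C/5% CO2; decreased signal taken as growth inhibition.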
HCV inh – HCV inhibition; Huh7.5.1 HCVcc-Cre infection, luciferase reporter, 44 h; Potency, µM (highest dose often 41.8 µM), for inactives: at the highest dose activity change, negative = inhibition, most hits filed as inhibitors; 340,000 compounds, 3.4% hits; note: % is set by controls: 0 for no effect and ±100 for the full control effect
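A cell-based infection assay in which seeded cells (1,000 per well) receive test compound after 4 h, are inoculated with HCVcc-Cre at approximately 0.5 moi, and are incubated 44 h before luminescence detection.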
Pf growth 96h – inhibits malaria parasite growth, 96 h | P. falciparum luciferase reporter growth, 96 h | Potency, µM (titrated, usually from 28.7 µM), for inactives: at the top dose activity change, negative = inhibition, actives largely listed as inhibitors | 320,000 compounds, 6.9% hits; note: % is set by controls: 0 for no effect and ±100 for the full control effect
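Two parasite generations (96 h, 37 C, 5% CO2) of compound exposure in infected erythrocytes (0.05% parasitemia, 2% hematocrit). Luciferase-reporter P. falciparum; decreased luminescence indicates inhibited growth, aimed at apicoplast-acting delayed death.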
NS1 function inh – inhibitors of influenza NS1 protein function; 270,000 compounds, 0.4% hits; AID 2326; Potency, µM (top dose mostly 46.1 µM), without a hit: top-dose activity, positive = more growth; calls by dose curve; note: actives are rising curves; nearly all actives have a fitted effect of over 50% in size
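In this qHTS, NS1 from influenza A is expressed in budding yeast, where it slows growth. Cells are switched from glucose to 2% galactose medium (pH 6.0, -URA), treated with compound, and growth recovery is read at OD600.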
VACV mCherry inh – vaccinia inhibition (mCherry reporter); Vaccinia virus mCherry reporter infection, fluorescence; Potency, µM (doses to about 36.5 µM), for the others: top-dose activity change, negative = inhibition, most hits filed as inhibitors; 310,000 compounds, 0.63% hits; AID 720579; calls by dose curve; tested in A549 cells; note: % is set by controls: 0 for no effect and ±100 for the full control effect; nearly all actives have a fitted effect of over 35% in size
Numbers without * were called inactive; i = inactive; u = inconclusive; x = no result given; [ ] = another dose, or the depositor's remark. Unless noted, calls come from the whole dose curve; as a rule, active = well fitted inhibition curve with a large enough effect; inconclusive = small, poorly fitted or top-dose-only effect, or another doubt; inactive = no such curve, though single readings can be large or run the other way. Potency is the fitted concentration of half-maximal effect.

SMILES	Vaccinia Venus	Pf growth 48h	HCV inh	Pf growth 96h	NS1 function inh	VACV mCherry inh
CCOc1ccc(-n2c(SCC(=O)Nc3cc(C)on3)nnc2-c2c[nH]c3ccccc23)cc1	x	x	16.4%	5.86µM*	8.4%	x
O=[N+]([O-])c1ccc(O)c(/C=N/NC2=NS(=O)(=O)c3ccccc32)c1	-12.1%	2.62µM*	-13.0%	5.2%[5.75 µM]	x	i
Cc1c(Cl)cnc(NC(=O)COC(=O)c2cccc(S(=O)(=O)N3CCOCC3)c2)c1Cl	-9.8%	x	x	x	x	i
CNC(=S)NCCc1ccc(OC)c(OC)c1	-5.1%	64.0%	-6.3%	91.9%	0.4%	-15.0%
CC(=O)Nc1cccc(NC(=O)c2cc(-c3ccccn3)nc3ccc(Cl)cc23)c1	0.1%	-2.6%	u	13.0%	-6.9%	0.1%
CCCCC(=O)c1c(C)cc(C)[nH]c1=O	-7.1%	-5.7%	15.1%	x	-7.9%	i
COc1ccc(CN(CCc2ccccc2)Cc2ccccc2)cc1OC	x	8.28µM*	-15.9%	u	-0.5%	x
COCCn1c(SCC(=O)Nc2cccc(S(N)(=O)=O)c2)nc2ccccc21	-1.4%	x	0.2%	u	7.7%	x
CCOC(=O)/C(=N\O)C1=NC(C)(C)Cc2ccccc21	-15.5%	10.8%	30.7%	-28.0%	0.8%	-6.2%
Cc1ccc(N(C(=O)Cc2cccs2)C(C(=O)NC2CCCCC2)c2ccccn2)cc1C (configuration not stated)	-27.1%	0.0%	-15.1%	4.15µM*	-24.5%	-27.6%
Cc1c(C(=O)O)sc2nc(/C=C/c3cccc(F)c3)[nH]c(=O)c12	x	3.7%	-10.0%	-17.1%	9.6%	x
COc1cc(OC)c2c(C)cc(=O)oc2c1C(CCN1CCOCC1)c1ccc(N(C)C)cc1 (configuration not stated)	u	10.4µM*	u	u	-11.2%	u
COc1ccccc1NC(=O)CCCN1C(=O)C2CC=CCC2C1=O (configuration not stated)	-2.2%	9.2%	x	6.57µM*	-1.8%	-12.8%
CC(C)C[C@H]1CNC(=S)N1CC1CCCN1C[C@H](Cc1ccc(O)cc1)N1C[C@H](Cc2ccccc2)N(CC2CCCCCC2)C1=S (some centres not stated)	-27.7%	x	7.94µM*	x	x	u
CCOc1ccc(OCc2ccc(C(=O)Nc3cc(OC)c(OC)c(OC)c3)o2)cc1	-11.0%	x	x	x	x	-3.1%
CCCOC(=O)c1ccc(Oc2cn[nH]c2-c2ccc(OCC)cc2O)cc1	u	4.65µM*	u	x	-165.7%	u
CCOC(=O)C1=C(C)N=c2s/c(=C\c3cc(OC)c(OC)c(OC)c3)c(=O)n2C1/C=C/c1ccccc1 (configuration not stated)	-19.8%	14.7µM*	u	2.08µM*	12.7%	-13.8%
COCCNC(=O)c1nn2cccnc2c1Cl	x	x	13.6%	0.0%	-0.4%	x
O=C(CSc1nnnn1-c1ccccc1F)Nc1nc2ccccc2s1	2.0%	x	u	-12.6%	-1.8%	-8.5%
CCOC(=O)CN(C(=O)CSc1nnc2c(n1)[nH]c1ccc(F)cc12)c1ccccc1	x	13.1µM*	-25.5%	2.8%	0.0%	x
COCCCNC(=O)c1cc2cc3cc(OC)ccc3nc2o1	x	10.4µM*	-4.8%	-21.5%	1.4%	x
COC(=O)c1ccc(N2NC(=O)/C(=C/c3cc(OC)c(OC)c(OC)c3)C2=O)cc1	x	u	20.2%	25.1%	5.3%	x
S=C(Nc1ccc(Cc2ccncc2)cc1)Nc1cccc(Cl)c1	-1.2%	15.9%	-9.2%	13.1µM*	-5.8%	i
CN1CCN(c2ccc(Cl)cc2NC(=O)c2ccc(=O)n(C)n2)CC1	-4.5%	-11.0%	u	u	x	-16.5%
